Test results from PubChem BioAssay (EPA / NIEHS).
The source made the active and inactive calls. How the source made its calls: active means hit-call score of the fitted dose curve at least 0.9, where 1 is the maximum; inactive means score below 0.9.

What was measured:
Settings in all cases: mRNA level, 48 h; actives raise or lower the signal
[1] = read-out: Cytochrome P450 3A4 (Homo sapiens) (UniProt P08684); assay: LTEA_HepaRG_CYP3A4: Life Technologies and Expression Analysis (LTEA) Assay for CYP3A4 using HepaRG (AID 2283487)
Procedure, shortened: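 Differentiated HepaRG cells, plated 48 h, then dosed 48 h in serum-free induction medium with 0.5% DMSO, 8 half-log concentrations up to 100 uM, duplicate. CYP3A4 mRNA by qRT-PCR, normalized to ACTB/GAPDH/POLR2A; bidirectional fit versus DMSO.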

[2] = read-out: DNA damage-inducible transcript 3 (DDIT3), DDIT3 (gene 1649); assay: LTEA_HepaRG_DDIT3: Life Technologies and Expression Analysis (LTEA) Assay for DNA damage-inducible transcript 3 (DDIT3) using HepaRG (AID 2283488)
Procedure, shortened: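 qRT-PCR readout (Fluidigm TaqMan), housekeeping-normalized to ACTB, GAPDH, POLR2A. HepaRG cells, 48 h exposure, 8-point half-log series from 100 uM in 0.5% DMSO, duplicates. Gain or loss of signal fitted against DMSO baseline.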

[3] = read-out: Pro-epidermal growth factor (Homo sapiens) (UniProt P01133); assay: LTEA_HepaRG_EGF: Life Technologies and Expression Analysis (LTEA) Assay for Epidermal growth factor (EGF) using HepaRG (AID 2283489)
Procedure, shortened: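 EGF expression changes in human HepaRG cells are scored by bidirectional fitting relative to 0.5% DMSO controls. Chemicals are tested at eight half-log concentrations up to 100 uM for 48 h in serum-free induction medium.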

[4] = read-out: Ezrin (EZR), EZR (gene 7430); assay: LTEA_HepaRG_EZR: Life Technologies and Expression Analysis (LTEA) Assay for Ezrin (EZR) using HepaRG (AID 2283491)
Procedure, shortened: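 EZR transcript levels came from Fluidigm qRT-PCR and were normalized to three housekeeping genes after 48 h chemical exposure of HepaRG cells. Dosing used an 8-point half-log series with a 100 uM top concentration in 0.5% DMSO, tested in duplicate; both directions were fitted versus vehicle.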

[5] = read-out: Cytochrome P450 3A7 (Homo sapiens) (UniProt P24462); assay: LTEA_HepaRG_CYP3A7: Life Technologies and Expression Analysis (LTEA) Assay for CYP3A7 using HepaRG (AID 2283492)
Procedure, shortened: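 Cells were thawed, plated, cultured 48 h, then treated for a further 48 h with chemicals (eight-point half-log series from 100 uM, 0.5% DMSO). RNA was isolated and CYP3A7 expression quantified by qRT-PCR normalised to ACTB, GAPDH and POLR2A.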

[6] = read-out: CYP3A5 (gene 1577); assay: LTEA_HepaRG_CYP3A5: Life Technologies and Expression Analysis (LTEA) Assay for CYP3A5 using HepaRG (AID 2283493)
Procedure, shortened: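 qRT-PCR read-out: CYP3A5 transcript in HepaRG lysates, housekeeping-normalized (ACTB/GAPDH/POLR2A), fitted bidirectionally against 0.5% DMSO baseline. Exposure 48 h, eight half-log concentrations up to 100 uM, duplicates.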

[7] = read-out: Fatty Acid-Binding Protein 1 (FABP1), FABP1 (gene 2168); assay: LTEA_HepaRG_FABP1: Life Technologies and Expression Analysis (LTEA) Assay for Fatty Acid-Binding Protein 1 (FABP1) using HepaRG (AID 2283494)
Procedure, shortened: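 FABP1 expression by TaqMan qRT-PCR, normalised to three housekeeping genes, in HepaRG cells after 48 h chemical treatment. Eight-point half-log series topping at 100 uM in 0.5% DMSO, duplicates; gain or loss fitted relative to vehicle.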

[8] = read-out: Cytochrome P450 4A22 (Homo sapiens) (UniProt Q5TCH4); assay: LTEA_HepaRG_CYP4A22: Life Technologies and Expression Analysis (LTEA) Assay for Cytochrome P450 4A22 (CYP4A22) using HepaRG (AID 2283495)
Procedure, shortened: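 Cryopreserved HepaRG cells, plated and cultured 48 h, then switched to serum-free induction medium and treated 48 h (duplicates, up to 100 uM, half-log steps, 0.5% DMSO). Expression change of CYP4A22 was fitted bidirectionally against vehicle.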

[9] = read-out: Cytochrome P450 7A1 (Homo sapiens) (UniProt P22680); assay: LTEA_HepaRG_CYP7A1: Life Technologies and Expression Analysis (LTEA) Assay for Cytochrome P450 7A1 (CYP7A1) using HepaRG (AID 2283496)
Procedure, shortened: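 Using 0.5% DMSO as vehicle and baseline, chemicals were tested in duplicate over an 8-point range from 100 uM on HepaRG cells for 48 h; qRT-PCR signals were normalised to ACTB, GAPDH and POLR2A.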

[10] = read-out: Glutathione S-Transferase (GSTA2), GSTA2 (gene 2939); assay: LTEA_HepaRG_GSTA2: Life Technologies and Expression Analysis (LTEA) Assay for Glutathione S-Transferase (GSTA2) using HepaRG (AID 2283497)
Procedure, shortened: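 GSTA2 transcript levels came from Fluidigm TaqMan qRT-PCR normalized to three housekeeping genes, fitted in both directions against DMSO. HepaRG cultures received chemicals for 48 h in serum-free induction medium (0.5% DMSO), 8 half-log concentrations up to 100 uM, duplicate.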

[11] = read-out: Glutamate-cysteine ligase catalytic (GCLC), GCLC (gene 2729); assay: LTEA_HepaRG_GCLC: Life Technologies and Expression Analysis (LTEA) Assay for Glutamate-cysteine ligase catalytic (GCLC) using HepaRG (AID 2283498)
Procedure, shortened: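 Expression by TaqMan qRT-PCR, normalized to three housekeeping genes (ACTB, GAPDH, POLR2A), with up- or down-regulation fitted against DMSO. HepaRG cells dosed in duplicate for 48 h with 8 half-log concentrations up to 100 uM, vehicle 0.5% DMSO.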

[12] = read-out: Glutamate-cysteine ligase regulatory (GCLM), GCLM (gene 2730); assay: LTEA_HepaRG_GCLM: Life Technologies and Expression Analysis (LTEA) Assay for Glutamate-cysteine ligase regulatory (GCLM) using HepaRG (AID 2283500)
Procedure, shortened: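 HepaRG, 48 h dosing, 100 uM top, half-log x8, 0.5% DMSO vehicle. Readout: GCLM mRNA by TaqMan qRT-PCR, housekeeping-normalized (ACTB/GAPDH/POLR2A). Curves fit bidirectionally vs DMSO baseline.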

[13] = read-out: Glutathione S-transferase M3 (GSTM3), GSTM3 (gene 2947); assay: LTEA_HepaRG_GSTM3: Life Technologies and Expression Analysis (LTEA) Assay for Glutathione S-transferase M3 (GSTM3) using HepaRG (AID 2283501)
Procedure, shortened: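 Changes in GSTM3 expression, an oxidative-stress marker, were scored by bidirectional curve fitting against 0.5% DMSO vehicle. Human HepaRG cultures received chemicals for 48 h in duplicate, highest concentration 100 uM with half-log dilutions.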

[14] = read-out: Heat shock 70 kDa protein 1 (HSPA1A), gene 3303; assay: LTEA_HepaRG_HSPA1A: Life Technologies and Expression Analysis (LTEA) Assay for Heat shock 70 kDa protein 1 (HSPA1A) using HepaRG (AID 2283502)
Procedure, shortened: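 HepaRG, 48 h exposure, 8-pt half-log CRC from 100 uM in 0.5% DMSO, duplicates. Readout: TaqMan qRT-PCR of HSPA1A mRNA, housekeeping-normalized (ACTB/GAPDH/POLR2A). Bidirectional fit vs 0.5% DMSO baseline.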

[15] = read-out: Hypoxia-inducible factor 1-alpha (Homo sapiens) (UniProt Q16665); assay: LTEA_HepaRG_HIF1A: Life Technologies and Expression Analysis (LTEA) Assay for Hypoxia-inducible factor 1 (HIF1A) Trancription factor using HepaRG (AID 2283503)
Procedure, shortened: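 Gain- or loss-of-signal HIF1A mRNA changes are fitted against a DMSO baseline. HepaRG cultures receive eight concentrations, highest 100 uM, for 48 h in serum-free induction medium with 0.5% DMSO.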

[16] = read-out: 3-Hydroxy-3-Methylglutaryl-CoA Synthase 2 (HMGCS2), HMGCS2 (gene 3158); assay: LTEA_HepaRG_HMGCS2: Life Technologies and Expression Analysis (LTEA) Assay for 3-Hydroxy-3-Methylglutaryl-CoA Synthase 2 (HMGCS2) using HepaRG (AID 2283504)
Procedure, shortened: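 Expression of HMGCS2 in human HepaRG liver cells is measured by qRT-PCR 48 h after dosing (highest 100 uM, half-log series, 0.5% DMSO). Values come from bidirectional concentration-response fitting with DMSO as baseline.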

[17] = read-out: HGF (gene 3082); assay: LTEA_HepaRG_HGF: Life Technologies and Expression Analysis (LTEA) Assay for Hepatocyte Growth Facto (HGF) using HepaRG (AID 2283505)
Procedure, shortened: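 Gain or loss of HGF mRNA in human HepaRG liver cells after 48 h chemical exposure; eight concentrations up to 100 uM with 0.5% DMSO vehicle, quantified by TaqMan qRT-PCR.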

[18] = read-out: Insulin Like Growth Factor 1 (IGF1), IGF1 (gene 3479); assay: LTEA_HepaRG_IGF1: Life Technologies and Expression Analysis (LTEA) Assay for Insulin Like Growth Factor 1 (IGF1) using HepaRG (AID 2283506)
Procedure, shortened: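 qRT-PCR readout of IGF1 mRNA, normalized to three housekeeping genes, after 48 h chemical exposure of HepaRG cells. Concentrations: 8-point half-log series, top 100 uM, 0.5% DMSO vehicle. Gain or loss fitted against DMSO baseline.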

[19] = read-out: Early growth response protein 1 (EGR1) transcription factor, EGR1 (gene 1958); assay: LTEA_HepaRG_EGR1: Life Technologies and Expression Analysis (LTEA) Assay for Early growth response protein 1 (EGR1) transcription factor using HepaRG (AID 2283490)
Procedure, shortened: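 EGR1 transcript levels quantified by qRT-PCR (Fluidigm arrays) against three housekeeping genes after 48 h chemical exposure of HepaRG cells. Eight-point half-log series topping at 100 uM, 0.5% DMSO vehicle, analyzed for gain or loss.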

[20] = read-out: growth arrest and DNA damage 45 (GADD45G), GADD45G (gene 10912); assay: LTEA_HepaRG_GADD45G: Life Technologies and Expression Analysis (LTEA) Assay for growth arrest and DNA damage 45 (GADD45G) using HepaRG (AID 2283499)
Procedure, shortened: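 Human hepatic HepaRG line treated 48 h with chemicals (eight concentrations, half-log steps from 100 uM); transcript induction or repression of GADD45G scored by qRT-PCR versus DMSO vehicle.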

Measured: AC50

Sequence of Cytochrome P450 3A7 (Homo sapiens) (P24462 whole entry, looked up): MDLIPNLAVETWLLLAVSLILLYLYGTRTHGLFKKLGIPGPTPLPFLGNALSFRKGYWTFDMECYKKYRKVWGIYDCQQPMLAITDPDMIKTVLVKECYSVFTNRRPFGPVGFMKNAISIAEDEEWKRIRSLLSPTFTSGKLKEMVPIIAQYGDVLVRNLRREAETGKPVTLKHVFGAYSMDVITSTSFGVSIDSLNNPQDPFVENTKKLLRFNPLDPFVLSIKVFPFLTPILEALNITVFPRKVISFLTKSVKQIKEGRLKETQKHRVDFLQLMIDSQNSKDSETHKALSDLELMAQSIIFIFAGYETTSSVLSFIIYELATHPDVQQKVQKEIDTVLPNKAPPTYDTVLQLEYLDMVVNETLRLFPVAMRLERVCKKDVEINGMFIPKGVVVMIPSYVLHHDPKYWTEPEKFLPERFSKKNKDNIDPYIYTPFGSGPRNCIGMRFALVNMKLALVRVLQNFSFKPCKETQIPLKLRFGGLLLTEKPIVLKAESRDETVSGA
Sequence of Hypoxia-inducible factor 1-alpha (Homo sapiens) (Q16665 whole entry, looked up): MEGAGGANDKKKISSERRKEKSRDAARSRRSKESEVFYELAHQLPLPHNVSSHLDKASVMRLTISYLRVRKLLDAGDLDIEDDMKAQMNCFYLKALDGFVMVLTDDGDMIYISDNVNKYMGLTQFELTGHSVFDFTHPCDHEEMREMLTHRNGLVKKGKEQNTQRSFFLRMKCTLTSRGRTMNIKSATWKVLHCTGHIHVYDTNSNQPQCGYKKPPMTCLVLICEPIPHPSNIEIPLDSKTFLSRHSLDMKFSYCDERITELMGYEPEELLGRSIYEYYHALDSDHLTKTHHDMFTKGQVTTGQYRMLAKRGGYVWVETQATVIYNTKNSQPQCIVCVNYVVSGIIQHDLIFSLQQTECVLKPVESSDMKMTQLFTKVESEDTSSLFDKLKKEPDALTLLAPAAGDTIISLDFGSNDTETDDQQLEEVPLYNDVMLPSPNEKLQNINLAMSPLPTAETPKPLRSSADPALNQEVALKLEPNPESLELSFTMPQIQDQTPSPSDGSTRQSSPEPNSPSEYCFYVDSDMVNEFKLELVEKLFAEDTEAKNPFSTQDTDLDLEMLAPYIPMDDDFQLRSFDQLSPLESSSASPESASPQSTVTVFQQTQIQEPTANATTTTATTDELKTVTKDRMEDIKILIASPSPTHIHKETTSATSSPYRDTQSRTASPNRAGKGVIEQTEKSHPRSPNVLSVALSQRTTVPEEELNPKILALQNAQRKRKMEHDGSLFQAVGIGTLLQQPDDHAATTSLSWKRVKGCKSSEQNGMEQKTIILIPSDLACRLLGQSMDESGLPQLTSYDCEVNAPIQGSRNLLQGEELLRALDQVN
Sequence of Cytochrome P450 3A4 (Homo sapiens) (P08684 whole entry, looked up): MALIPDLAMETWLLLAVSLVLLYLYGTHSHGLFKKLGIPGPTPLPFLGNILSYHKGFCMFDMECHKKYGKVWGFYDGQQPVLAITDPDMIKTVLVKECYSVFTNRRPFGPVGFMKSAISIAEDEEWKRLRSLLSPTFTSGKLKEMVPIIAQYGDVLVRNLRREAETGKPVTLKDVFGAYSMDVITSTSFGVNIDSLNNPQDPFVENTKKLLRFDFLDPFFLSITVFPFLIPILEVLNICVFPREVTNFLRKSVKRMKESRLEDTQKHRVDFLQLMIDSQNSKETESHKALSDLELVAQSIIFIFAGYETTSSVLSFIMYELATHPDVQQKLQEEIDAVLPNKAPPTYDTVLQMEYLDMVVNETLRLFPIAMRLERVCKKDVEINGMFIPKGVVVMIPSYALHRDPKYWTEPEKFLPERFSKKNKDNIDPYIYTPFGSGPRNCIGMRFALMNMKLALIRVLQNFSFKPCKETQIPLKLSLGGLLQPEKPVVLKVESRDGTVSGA

Cc1cc(-c2ccc(N)c(C)c2)ccc1N
active: [7] 24.9 µM | [9] 9.92 µM | [16] 19.3 µM
inactive: [1] | [2] | [3] | [4] | [5] | [6] | [8] | [10] | [11] | [12] | [13] | [14] | [15] | [17] | [18]

O=C(NC(=O)c1c(F)cccc1F)Nc1cc(Cl)c(OC(F)(F)C(F)F)c(Cl)c1
active: [7] 25.1 µM | [9] 13.6 µM | [16] 34.7 µM
inactive: [1] | [2] | [3] | [19] | [4] | [5] | [8] | [10] | [11] | [20] | [12] | [13] | [14] | [15] | [17] | [18]

Cc1ccccc1CO[C@@H]1C[C@@]2(C(C)C)CC[C@]1(C)O2
inactive: [2] | [3] | [4] | [5] | [6] | [7] | [8] | [9] | [10] | [11] | [12] | [13] | [15] | [16] | [17] | [18]
active: [1] 23.1 µM | [14] 50 µM

N#Cc1ccc(N(CC(N)=O)CC(F)(F)F)cc1C(F)(F)F
active: [7] 2.3 µM | [9] 0.622 µM
inactive: [1] | [2] | [3] | [19] | [4] | [5] | [8] | [10] | [11] | [12] | [13] | [14] | [15] | [16] | [17] | [18]

CCC(C)c1cc([N+](=O)[O-])cc([N+](=O)[O-])c1O (stereo unspecified)
active: [1] 2.37 µM | [2] 5.95 µM | [3] 1.97 µM | [19] 17.1 µM | [4] 3.74 µM | [5] 1.57 µM | [7] 1.27 µM | [8] 2.35 µM | [9] 2.67 µM | [10] 2.72 µM | [11] 1.29 µM | [20] 4.96 µM | [12] 50 µM | [13] 4.16 µM | [14] 2.49 µM | [15] 18.5 µM | [16] 2.93 µM | [17] 2.87 µM | [18] 1.24 µM

O=NN(c1ccccc1)c1ccccc1
inactive: [1] | [2] | [3] | [19] | [4] | [5] | [6] | [7] | [9] | [10] | [11] | [12] | [13] | [14] | [15] | [16] | [17] | [18]
active: [8] 50 µM
